“And” between values parts separate entries of the source, which are not always exact repeats. Equal entries are not always repeated. The panel holds about 79,000 compounds, 15% with a hit somewhere; the sample as a whole holds those more often. Unmarked numbers belong to inactive results. The source made the active and inactive calls. Rule as the data show it: active = growth inhibition above about 70%; inactive = the rest. Where a SMILES comes first, the peptide text is derived from it. The star is where a group is joined. Boc = CC(C)(C)OC(=O)*
What was measured:
[1] = NCI Yeast Anticancer Drug Screen. Data for the rad50 strain (AID 155);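 also: 0% = growth of vehicle-only cultures of the same strain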; conditions: S. cerevisiae rad50 strain growth inhibition, stronger effect = higher value; at 50.0 µM unless noted
Procedure, shortened: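 DNA repair mutant yeast, compound exposure, growth read-out; inhibition is taken relative to vehicle.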

[2] = NCI Yeast Anticancer Drug Screen. Data for the mec2-1 strain (AID 157); conditions: S. cerevisiae mec2-1 strain, stronger effect = higher value; at 50.0 µM unless noted
Procedure, shortened: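 mec2-1 yeast strain, carrying an alteration in DNA damage repair or cell cycle control, was exposed to compounds; growth inhibition was measured relative to vehicle-treated controls.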

[3] = NCI Yeast Anticancer Drug Screen. Data for the sgs1 mgt1 strain (AID 161);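 also: 0% = growth of cultures given vehicle only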; conditions: S. cerevisiae sgs1 mgt1 strain, stronger effect = higher value; at 50.0 µM unless noted
Procedure, shortened: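 Yeast cells carrying a defined DNA-repair defect were exposed to test compounds. Growth inhibition was measured relative to vehicle-treated controls.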

[4] = NCI Yeast Anticancer Drug Screen. Data for the cln2 rad14 strain (AID 165);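 also: 0% = growth equal to vehicle treated cultures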; conditions: S. cerevisiae cln2 rad14 strain, stronger effect = higher value; at 50.0 µM unless noted
Procedure, shortened: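 Yeast carrying cln2 and rad14 alterations (cell cycle control and DNA damage repair) were exposed to compounds. Growth inhibition was measured against vehicle-treated controls.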

[5] = NCI Yeast Anticancer Drug Screen. Data for the bub3 strain (AID 167); conditions: S. cerevisiae bub3 mutant strain, stronger effect = higher value; at 50.0 µM unless noted
Procedure, shortened: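 In this screen, a yeast mutant lacking normal mitotic checkpoint function is challenged with compound. Relative growth versus vehicle gives the inhibition value.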

[6] = NCI Yeast Anticancer Drug Screen. Data for the mlh1 rad18 strain (AID 175); conditions: S. cerevisiae mlh1 rad18 strain growth inhibition, stronger effect = higher value; at 50.0 µM unless noted
Procedure, shortened: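 Growth inhibition of the yeast strain was measured after compound exposure and expressed relative to vehicle-treated controls. The strain carries defined defects in DNA damage repair.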

| SMILES | growth inhibition [1] | growth inhibition [2] | growth inhibition [3] | growth inhibition [4] | growth inhibition [5] | growth inhibition [6] |
| --- | --- | --- | --- | --- | --- | --- |
| CCCSc1ncnc2nc[nH]c12 | 23.6% | -1% | 9.7% | -15.1% | -13.7% | 16.9% |
| COc1ccc(CCn2c(=O)c3ccccc3n(C)c2=O)cc1 | 17.9% | -4.2% | 13.2% | 34.2% | 41.6% | 0.8% |
| Cc1ccc(C(=O)CC2=Nc3nnc(CCCCCCCc4nnc5n4C(=O)C(CC(=O)c4ccc(C)cc4)=N5)n3C2=O)cc1 | -9.45% | 22.4% | -0.1% | -22% | -5.25% | -11.1% |
| O=C1CCC(c2nc3ccccc3[nH]2)N1Cc1ccccc1 (stereo not given) | 13.9% | 2.3% | 18.1% | 4.35% | 6.4% | 18.9% |
| Cc1ccccc1C(c1ccccc1Cl)[N+](C)(C)C (stereo not given) | 35% | 14.7% | 27.1% | 19.2% | -3.95% | 43.1% |
| O=C(Nc1ccc(C(=O)O)cc1)Nc1cccc(Cl)c1 | -6.15% | 2.1% | -9.55% | -14.3% | 0.65% | 7.4% |
| CC(=O)[C@@]1(O)CC[C@H]2[C@@H]3CC=C4C[C@@H](Cl)CC[C@]4(C)[C@H]3CC[C@@]21C | -16.9% | 4.85% | 13.8% | -2.75% | 8.5% | 7.1% |
| C=C1CC[C@](C)(O)[C@@]2(C)CC[C@H]3C(=C(C)C)C(=O)C[C@]3(C)C[C@H]12 | 12.1% | 5.45% | 10.2% | 18.5% | 1.7% | 23.8% |
| O=C1CN(CCc2ccccc2)CC(=O)N2C(c3ccccc3)CCCN12 (stereo not given) | 62.7% | 38.5% | 65.2% | 42.2% | 52% | 43.4% |
| CN1C2=NCCN2C(=O)c2cc(Cl)ccc21 | 1.05% | -21.9% | 15.6% | 8.65% | 13.7% | 9.9% |
| CCCCCCCCC(=O)Nc1cccc(O)c1 | -6.7% | -12.4% | -8.45% | -48.6% | -26.4% | -13.8% |
| Cc1ccc(OCC(=O)O)c(Cl)c1 | -1.9% | -1.9% | 0.65% | -22.4% | 17.4% | 2.3% |
| CCc1ccccc1NC(=O)C(=O)CC(=O)c1sc(Nc2ccccc2Cl)nc1C | 6.25% | 6.15% | 26% | -16.6% | -2.65% | 15.1% |
| C#CCOCC(CCl)OC(=O)Nc1ccccc1 (stereo not given) | 14.7% | 47.1% | 11.6% | 11.8% | 14.7% | 84.4% (active) |
| COc1ccc2cc1Oc1ccc(cc1)C[C@H]1c3cc(c(OC)cc3CCN1C)Oc1c(OC)c(OC)cc3c1[C@H](C2)N(C)CC3 | 27.1% and 23.9% | 12.3% and -23.1% | -15.9% and 5.7% | -26.3% and 4.5% | -6.4% and 19.7% | -31.4% and -38.9% |
| C[C@H]1/C(=C/C(=O)OCCN(C)C)CC[C@H]2[C@H]1C(=O)C[C@H]1C(C)(C)[C@@H](O)CC[C@]21C | 1.2% | -1.75% | -0.55% | 13.8% | 15.9% | -34.1% |
| COC(=O)c1ccccc1-c1ccccc1C(=O)O | 1.2% | -3.35% | -5.45% | -13.8% | 8.3% | -1.7% |
| O=C(O)C(Nc1ccc(Cl)cc1)c1ccccc1 (stereo not given) | 1.7% | 3.25% | 18.9% | 6.5% | 8.1% | -22.6% |
| COc1ccc(C(=O)O)c(Cc2ccc3ccccc3c2)c1 | 0.4% | -4.7% | 4.3% | 10% | -5.95% | 36% |
| COc1ccc(/C(Cc2ccccc2)=N/Nc2ccc([N+](=O)[O-])c([N+](=O)[O-])c2)cc1 | 48.1% | -8.15% | 23.5% | 6.35% | 9.7% | 20.1% |

| SMILES | growth inhibition [1] | growth inhibition [2] | growth inhibition [3] | growth inhibition [4] | growth inhibition [5] | growth inhibition [6] |
| --- | --- | --- | --- | --- | --- | --- |
| CNC(=S)C#N | -21.8% | -14.4% | -15.3% | 11.9% | -13% | 0.1% |
| Cc1ccc(S(=O)(=O)N/N=C/c2ccoc2)cc1 | -32.1% | -8.6% | -17.1% | -3.9% | 4.45% | -14.4% |
| O=C(O)/C(=C/c1cccc(Cl)c1)c1ccc(Cl)cc1 | 0.85% | -10.8% | 0.7% | -51.8% | 2.4% | -0.75% |
| CCc1nc(N)nc(N)c1-c1ccc(NC2CCCCC2)c([N+](=O)[O-])c1 | 10.3% | 14.2% | 16.1% | 17.9% | -6.05% | 27.1% |
| C(=C/c1ccccc1)/c1ccccc1 | -6.45% | -16.1% | -25.6% | 8.85% | -2.65% | -2.15% |
| COC(=O)C(Cc1c[nH]c2ccccc12)NC(=O)C(Cc1c[nH]c2ccccc12)NC(=O)C(Cc1c[nH]c2ccccc12)NC(=O)C(Cc1c[nH]c2ccccc12)NC(=O)C(Cc1c[nH]c2ccccc12)NC(=O)C(Cc1c[nH]c2ccccc12)NC(=O)OC(C)(C)C (stereo not given) (Boc-WWWWWW-OMe; configuration not given here) | -6.8% | -12.7% | -18.4% | 7.25% | 8.25% | 16.4% |
| O=C1C=CC=C/C1=C1/SC(c2ccccc2)=C(O)N1c1ccccc1 | -40.2% | -8.2% | -12.5% | -17.3% | -19.9% | -18.5% |
| CC(NC(=O)CNC(=O)OCc1ccccc1)C(=O)O (stereo not given) | 3.55% | 9.35% | 11.6% | -0.35% | 8.1% | -10.1% |
| CCOC(=O)/C(Cc1cc[n+]([O-])cc1)=N/O | 33.5% | 27.3% | 15.2% | 13.5% | 13.6% | 20.5% |
| CSc1ccc(Nc2cc(=O)[nH]c(=O)[nH]2)cc1 | 14.6% | 8.75% | 18.1% | 2.3% | 3.7% | -10.9% |
| CC(C#N)C(=O)O (stereo not given) | -3.55% | -5.85% | -15.7% | -8.15% | -8.15% | -18.5% |
| CN1CCCC1CCN (stereo not given) | 0.15% | -10.8% | -13.8% | -1% | 3.9% | 6.15% |
| CCCn1/c(=N\N=O)sc2ccccc21 | -0.45% | 2.9% | -5.5% | -29.6% | -23.1% | 7% |
| C[N+]1(Cc2ccco2)CCCCC1 | -12.6% | 9.65% | 0.15% | -14.4% | 9% | -6.85% |
| O=C1CN2CCC1C/C2=C\c1ccnc2c(Cl)cc(Cl)cc12 (stereo not given) | 7.75% | -7.55% | -0.9% | -3.4% | -12% | 19.2% |
| CN(Cc1ccccc1)C(=O)Nc1ccc(Cl)c(Cl)c1 | 95.8% (active) | 99% (active) | 99% (active) | 97.1% (active) | 97.7% (active) | 98.5% (active) |
| CC1=C(C#N)C(=C(C#N)C#N)OC1(C)Cc1ccccc1 (stereo not given) | 8.25% | 6.35% | 24.6% | 8.55% | 2.85% | 33.1% |
| OC(c1ccccc1)c1ccc(C(O)c2ccccc2)cc1 (stereo not given) | -14.2% | -19.1% | -8.85% | 33.3% | 5.5% | -8.75% |
| CC(C)(C)[Si](C)(C)OCC1OC(n2cnc3c(=O)[nH]cnc32)CC1O (stereo not given) | 0.35% | 6.2% | 3.2% | 8% | 44% | -7.85% |
| COc1cc(CC(=O)O)ccc1OC(C)=O | 4.15% | 2.65% | -16.8% | -25.1% | 1.25% | -5.75% |

Source: PubChem BioAssay (NCI)
